Records with an inconclusive call do not appear. Where a call stands in place of a potency, no number is given. The source made the active and inactive calls. Calls follow the shape of the dose curve; as a rule, active = well fitted cell-killing curve with a large enough effect; inconclusive = small, poorly fitted or top-dose-only effect, or effect the other way; inactive = flat fitted curve, though single readings scatter. Square brackets hold non-standard residues; d marks the D form. Peptide text beside a SMILES is read from it. ξ: configuration not given here. ξL = CC(C)CC(N)C(=O)O

The assay is described as follows: UWB1.289-WTBRCA1 Cancer Cell Toxicity qHTS against the NCATS CANVASS Library (AID 1347354). The following applies: UWB1.289-WTBRCA1 viability, CellTiter-Glo luminescence, 72 h; series mostly up to 38.3 µM. Summed up:
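Cells were seeded at 1000 per well and allowed to settle 4 hours at 37 degrees C before pin transfer of compounds as an 11-point series. Viability was read by CellTiter-Glo luminescence after 72 hours' exposure.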
In the case of `O[C@H]1C=C2[C@H]3CN(Cc4cc5c(cc43)OCO5)[C@H]2C[C@@H]1O`, the Potency result is “inactive”.
Consider `CC[C@@H](c1cc(OC)c(OC)cc1OC)[C@H](C)[C@@H](/C(C)=C/c1cc(OC)c(OC)cc1OC)c1cc(OC)c(OC)cc1OC`, for which the Potency entry is “inactive”.
On to `CC[C@@H](C)[C@H]1NC(=O)C(CC(C)C)NC(=O)[C@@H](CC(C)C)NC(=O)[C@H](Cc2c[nH]c3ccccc23)NC(=O)CNC(=O)[C@@H](CC(N)=O)NC1=O` (stereo partly drawn) (cyclo(GW[dL][ξL][dI][dN])), for which the Potency entry is “inactive”.
Take `CN1CCc2cc3c(c4c2C1(C)C(=O)c1cc(O)ccc1-4)OCO3` (centres undefined): the Potency entry is “inactive”.
Consider `COc1cc2c(cc1OC)[C@@H](c1ccc3c(c1)OCO3)C(C)[C@@H](C)C2=O` (some centres undefined), for which the Potency result was “inactive”.
With `CC(C)[C@@H]1CC(=O)c2coc3c2[C@H]1C[C@@H](C)C3=O`, the Potency entry is “inactive”.
Take `COc1cc2oc3ccccc3c(=O)c2cc1OC`: the Potency entry was “inactive”.
Take `COC(=O)[C@@]1(C)CCC[C@]2(C)c3cc(OC)ccc3CC[C@@H]12`: the Potency entry is “inactive”.
As for `COc1cc2ccc(=O)oc2c(O)c1O[C@@H]1O[C@H](CO)[C@@H](O)[C@H](O)[C@H]1O`, the Potency entry is “inactive”.
`O=C1CCC(=O)N(O)CCCCCNC(=O)CCC(=O)N(O)CCCCCNC(=O)CCC(=O)N(O)CCCCCN1`: the Potency entry is “inactive”.
In the case of `C=C1C[C@H]2O[C@@H]3[C@@H]4[C@H](CC[C@@](C)(O)[C@@H]42)[C@H](C)COC3(C)[C@@H](OC(=O)CCCCCCC)C[C@H]1O` (some centres undefined), the Potency result was “inactive”.
Consider `CC1=C(C)C(=O)OC(C(C)C2(O)CCC3C4C5OC5C5(O)CC=CC(=O)C5(C)C4CCC32C)C1` (centres undefined), for which the Potency result is “inactive”.
`C[C@H](CCC(O)C(C)(O)CO)[C@@]1(O)CC[C@@]2(C)C3=C(CC[C@@]21C)[C@@]1(C)CCC(OC(=O)CCC(=O)O)C(C)(C)[C@@H]1CC3` (some centres undefined): the Potency entry is “inactive”.
Consider `C=C[C@@](C)(O)CC[C@@H]1[C@@]2(C)CCCC(C)(C)[C@@H]2CC[C@@]1(C)O`, for which the Potency entry is “inactive”.
With `COc1ccc([C@@H]2c3cc4c(cc3C(=O)[C@H](C)C2C)OCO4)cc1OC` (some centres undefined), the Potency result is “inactive”.
As to `C/C(=C\[C@H](C)C(=O)/C=C/CC1CC(=O)NC(=O)C1)[C@@H]1OC(=O)CCCC/C=C/[C@H](O)[C@@H](O)[C@@H]1C`, the Potency entry is “inactive”.
For `C[C@H](c1cnc(N)[nH]1)c1ccc(O)c2[nH]cc(-c3cnc(-c4c[nH]c5ccccc45)c(=O)[nH]3)c12`, the Potency result is “inactive”.
Take `COc1ccc([C@@H]2c3cc4c(cc3C[C@H](C)C2C)OCO4)cc1OC` (some centres undefined): the Potency result was “inactive”.
As for `CC[C@@H]1[C@H](C)[C@H](c2cc(OC)c(OC)cc2OC)[C@@H](C)[C@H](c2cc(OC)c(OC)cc2OC)[C@]12C=C(OC)C(=O)C=C2OC`, the Potency entry is “inactive”.

For the origin of these results see PubChem BioAssay (NCATS).
